According to PubChem BioAssay AID1159580 (chemical genetic matrix, 2015):
“And” between values parts separate entries of the source, which are not always exact repeats. Equal values may be shown once. The whole screen tested about 5,500 compounds, of which about 2,000 (36%) were called active. Roughly 18% stayed inconclusive and do not appear here. Rule as the data show it: active = normalized growth mostly below about 0.91 (no sharp cut-off); inconclusive = no clear call, values can overlap the other calls; inactive = mostly above about 0.92. The list shows a part of the results.

Test: chemical genetic growth profiling, strain panel (AID 1159580);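 also: tested at 20 µM; growth read once vehicle control cultures reached saturation at 30 °C; 1 = growth at the plate median or of vehicle wells; lower values mean less growth of the strain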
Details: S. cerevisiae deletion strains, growth OD

Measured: normalized growth

C=C[C@@]1(C)CC(=O)[C@@]2(O)[C@](C)(O1)[C@@H](OC(C)=O)[C@@H](O)C1C(C)(C)CC[C@H](O)[C@@]12C (stereo partly specified)
inactive: locus YAL013W, strain DEP1, hits give low values 0.984 | locus YAL021C, strain ccr4, hits give low values 0.951 | locus YAL026C, strain drs2, hits give low values 0.978 | locus YAL030W, strain snc1, hits give low values 0.973 | locus YBL061C, strain skt5, hits give low values 0.984 | locus YBR009C, strain hhf1, hits give low values 1 | locus YBR021W, strain FUR4, hits give low values 1.01 | locus YBR023C, strain chs3, hits give low values 0.978 | locus YBR171W, strain sec66, hits give low values 0.992 | locus YBR229C, strain ROT2, hits give low values 0.947 | locus YBR231C, strain swc5, hits give low values 1.01 | locus YBR279W, strain paf1, hits give low values 0.974 | locus YCL011C, strain gbp2, hits give low values 0.954 | locus YCL016C, strain dcc1, hits give low values 0.956 | locus YCL029C, strain bik1, hits give low values 0.977 | locus YCL069W, strain vba3, hits give low values 0.983 | locus YCR088W, strain abp1, hits give low values 0.996 | locus YDL005C, strain med2, hits give low values 0.983 | locus YDL035C, strain GPR1, hits give low values 0.96 | locus YDL040C, strain nat1, hits give low values 0.986 | locus YDL074C, strain BRE1, hits give low values 0.999 | locus YDL101C, strain DUN1, hits give low values 0.988 | locus YDL134C, strain PPH21, hits give low values 0.981 | locus YDL185W, strain tfp1, hits give low values 0.986 | locus YDL192W, strain arf1, hits give low values 0.976 | locus YDR001C, strain nth1, hits give low values 0.976 | locus YDR069C, strain doa4, hits give low values 0.975 | locus YDR101C, strain arx1, hits give low values 0.986 | locus YDR137W, strain rgp1, hits give low values 0.989 | locus YDR150W, strain NUM1, hits give low values 0.972 | locus YDR159W, strain sac3, hits give low values 1.02 | locus YDR162C, strain NBP2, hits give low values 0.969 | locus YDR195W, strain ref2 1.02 | locus YDR297W, strain sur2, hits give low values 0.977 | locus YDR318W, strain mcm21, hits give low values 0.986 | locus YDR334W, strain swr1, hits give low values 0.972 | locus YDR335W, strain msn5, hits give low values 0.988 | locus YDR388W, hits give low values 0.988 | locus YDR392W, strain spt3, hits give low values 0.905 | locus YDR502C, strain sam2, hits give low values 0.965 | locus YEL003W, strain gim4, hits give low values 0.994 | locus YEL037C, strain rad23, hits give low values 0.997 | locus YEL061C, strain CIN8 (second series), hits give low values 0.992 | locus YEL061C, strain CIN8, hits give low values 0.983 | locus YER015W, strain faa2, hits give low values 0.993 | locus YER016W, strain bim1, hits give low values 0.963 | locus YER110C, hits give low values 0.976 | locus YER111C, strain swi4, hits give low values 1.01 | locus YER155C, strain BEM2 (second series), hits give low values 0.999 | locus YER155C, strain BEM2, hits give low values 1.01 | locus YER167W, strain BCK2, hits give low values 0.964 | locus YFR010W, strain ubp6, hits give low values 0.998 | locus YGL078C, strain dbp3, hits give low values 0.985 | locus YGL086W, strain mad1, hits give low values 0.984 | locus YGL167C, strain pmr1, hits give low values 0.99 | locus YGL173C, strain kem1, hits give low values 0.987 | locus YGL227W, strain vid30, hits give low values 0.985 | locus YGL240W, strain doc1, hits give low values 0.98 | locus YGL248W, strain PDE1, hits give low values 0.982 | locus YGL253W, strain hxk2, hits give low values 0.948 | locus YGR078C, strain PAC10, hits give low values 1.01 | locus YGR135W, strain pre9, hits give low values 0.985 | locus YGR229C, strain SMI1, hits give low values 0.998 | locus YGR252W, strain gcn5, hits give low values 1 | locus YHR013C, strain ard1, hits give low values 0.948 | locus YHR027C, strain rpn1, hits give low values 0.982 | locus YHR030C, strain SLT2, hits give low values 0.987 and 0.975 | locus YHR079C, strain IRE1 (second series), hits give low values 0.994 | locus YHR079C, strain IRE1, hits give low values 0.978 | locus YHR094C, strain hxt1, hits give low values 0.987 | locus YHR129C, strain ARP1, hits give low values 0.996 | locus YHR142W, strain chs7, hits give low values 0.955 | locus YHR200W, strain rpn10, hits give low values 0.989 | locus YIL066C, strain RNR3, hits give low values 0.979 | locus YIL073C, strain SPO22, hits give low values 0.945 | locus YIL125W, strain kgd1, hits give low values 0.983 | locus YIR030C, strain dcg1, hits give low values 0.979 | locus YJL092W, strain hpr5, hits give low values 0.974 | locus YJL095W, strain BCK1 (second series), hits give low values 0.978 | locus YJL095W, strain BCK1, hits give low values 1 and 0.973 | locus YJL115W, strain asf1, hits give low values 0.964 | locus YJL129C, strain trk1, hits give low values 0.954 | locus YJL134W, strain LCB3, hits give low values 0.984 | locus YJL154C, strain vps35, hits give low values 0.982 | locus YJL164C, strain tpk1, hits give low values 0.995 | locus YJL166W, strain qcr8, hits give low values 0.992 | locus YJL168C, strain set2, hits give low values 0.992 | locus YJL187C, strain SWE1 (second series), hits give low values 0.991 | locus YJL187C, strain SWE1, hits give low values 0.984 | locus YJR043C, strain POL32, hits give low values 1.01 | locus YJR066W, strain TOR1, hits give low values 0.927
